Legend:
Experiment in all cases: PBM binding z-score (relative to random genomic background probes); higher = stronger binding; sequences stand for … in GC…GCGATTGACAGCGTAGAATGAAGG
[1] = system: PPARg:RXRa DBDmut IVT, anti-RXR (DBD mutation: RXRa K156A/R161A, NR concentration 270 nM, RXRa partner concentration 90 nM)
How it was run: (§1)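 Binding z-scores take random background probes as their reference. They come from custom Agilent 4×180K protein-binding microarrays incubated 1 h with ligand-free nuclear receptor dimers, with antibodies against each partner (one per run) detecting binding. Scanned fluorescence was regression-normalized.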

[2] = system: PPARg:RXRa IVT, anti-PPARg (NR concentration 270 nM, RXRa partner concentration 90 nM)
How it was run: as §1

[3] = system: PPARg DBDmut:RXRa IVT, anti-PPARg (DBD mutation: PPARg1 K132A/R137A, NR concentration 270 nM, RXRa partner concentration 90 nM)
How it was run: as §1

[4] = system: PPARg DBDmut IVT, anti-PPARg (DBD mutation: PPARg1 K132A/R137A, NR concentration 270 nM)
How it was run: as §1

[5] = system: PPARg homodimer (NR concentration 180 nM)
How it was run: as §1

[6] = system: PXR:RXRa (NR concentration 270 nM, RXRa partner concentration 90 nM)
How it was run: as §1

[7] = system: PXR homodimer (NR concentration 270 nM)
How it was run: as §1

[8] = system: RARa:RXR (NR concentration 270 nM, RXRa partner concentration 90 nM)
How it was run: as §1

[9] = system: RARa homodimer (NR concentration 270 nM)
How it was run: as §1

[10] = system: RARb:RXRa (NR concentration 270 nM, RXRa partner concentration 90 nM)
How it was run: as §1

[11] = system: RARb homodimer (NR concentration 270 nM)
How it was run: as §1

[12] = system: RARg:RXRa (NR concentration 270 nM, RXRa partner concentration 90 nM)
How it was run: as §1

[13] = system: RARg homodimer (NR concentration 270 nM)
How it was run: as §1

[14] = system: RXRa DBDmut IVT, anti-RXR (DBD mutation: RXRa K156A/R161A, NR concentration 90 nM)
How it was run: as §1

[15] = system: RXRa homodimer (NR concentration 180 nM)
How it was run: as §1

[16] = system: THRa:RXRa (NR concentration 90 nM, RXRa partner concentration 90 nM)
How it was run: as §1

[17] = system: THRa homodimer (NR concentration 90 nM)
How it was run: as §1

[18] = system: VDR homodimer (NR concentration 270 nM)
How it was run: as §1

Row | Sequence | PBM binding z-score [1] | PBM binding z-score [2] | PBM binding z-score [3] | PBM binding z-score [4] | PBM binding z-score [5] | PBM binding z-score [6] | PBM binding z-score [7] | PBM binding z-score [8] | PBM binding z-score [9] | PBM binding z-score [10] | PBM binding z-score [11] | PBM binding z-score [12] | PBM binding z-score [13] | PBM binding z-score [14] | PBM binding z-score [15] | PBM binding z-score [16] | PBM binding z-score [17] | PBM binding z-score [18]
1 | CGAACTAGGTCATTGACAGGACAGTGTATAGTAA | 7.92 | 8.25 | 2.44 | 1.65 | 2.13 | 1.67 | 0.281 | 2.47 | 0.571 | 3.63 | 2.93 | 4.51 | 4.13 | 2.69 | 2.38 | 3.02 | 0.913 | 1.47
2 | GCTAGTTGGTCCGTAAAAGGTCACACACCGGTCG | 0.234 | 1.86 | 0.724 | 0.195 | 2.89 | 4.94 | 1.12 | 5.63 | 1.86 | 3.99 | 5 | 5.04 | 4.7 | 0.491 | 5.6 | 3.5 | 1.82 | 1.94
3 | CCTACTGGGCCATTCAGAGATCATTGATCATATG | 4.48 | 3.51 | 0.0285 | 0.282 | -0.3 | -0.546 | -0.622 | -0.523 | 0.13 | 0.0331 | -0.395 | -0.116 | 0.345 | -0.0997 | -0.144 | -0.209 | -0.607 | -0.171
4 | TCTTGTATATCAAGCAGGTTAAGAAAGCCTGAGT | 1.41 | 0.503 | 0.561 | 1.48 | 0.514 | 0.624 | 0.331 | 0.805 | 0.189 | 0.615 | 0.552 | 0.261 | -0.15 | 0.788 | 0.587 | 0.47 | -0.282 | 0.228
5 | CCTTACGGGTCACGAGGTTATAGCACGACGAGCG | 3.98 | 5.69 | 1.85 | 0.701 | 2.37 | 4.46 | 0.418 | 5.47 | 0.688 | 4.62 | 4.07 | 6.25 | 5.47 | 1.53 | 6.87 | 3.69 | 1.09 | 2.03
6 | CCTAGCATGCCAATCTGGGTCACTCAAGGCTTGA | 3.67 | 4.84 | 0.133 | -0.458 | 0.737 | 0.913 | -0.249 | 1.65 | -0.219 | 1.16 | 1.86 | 0.768 | 0.691 | 0.255 | 0.917 | 2.93 | 0.266 | -0.104
7 | TCTATCAGTTGAAGGGCAACCGACGAGTCCGTTT | 2.02 | 0.545 | -0.244 | 0.0205 | 0.44 | 0.571 | 0.541 | 0.596 | 0.00832 | 1.63 | 1.44 | 0.695 | 0.748 | 1.11 | 0.849 | 0.16 | 0.0373 | 1.44
8 | GGAACGAGGGCAAGTTGATAGGAGAGTTTGATGG | 3.49 | 2.69 | -0.522 | 0.0128 | 0.664 | 0.817 | 1.15 | 0.165 | -0.204 | 2.63 | 1.61 | 1.72 | 2.08 | 2.4 | 0.681 | 1.27 | 0.249 | 2.23
9 | AGAACGAGGGCACGCTGAGTTGTTAGCAGAGTAG | 4.03 | 3.92 | 0.505 | 0.0717 | -0.208 | 0.851 | -0.39 | 0.724 | -0.521 | 2.62 | 1.16 | 1.85 | 2.11 | 1.95 | 1.55 | 1.73 | -0.0744 | 1.29
10 | ATACAAAGGTGATCGTGAGGTCGTTGATACTAAC | 1.15 | 2.15 | 1.05 | 0.894 | 1.53 | 4.07 | 1.38 | 3 | 1.26 | 2.54 | 2.28 | 3.87 | 1.85 | 0.883 | 2.73 | 3.66 | 2.12 | 2.97
11 | CCTTACGGGTCACTGACAGGTTATCGCATTTGGA | 3.47 | 3.69 | 0.381 | 0.623 | 2.57 | 3.78 | -0.364 | 4.93 | 0.262 | 4.06 | 3.3 | 5.91 | 4.66 | 1.9 | 5.05 | 3.02 | 0.17 | 0.982
12 | CCTTATGGGTCACGAGGTTATAGCACGACGAGCG | 6.86 | 7.13 | 2.07 | 2.59 | 3.76 | 3.9 | 0.436 | 5.4 | 0.87 | 4.43 | 3.34 | 5.59 | 4.86 | 1.46 | 6.1 | 3.3 | 0.63 | 1.1
13 | TCGAGTAGGTTAGTCGGGGGATTCAGCCAACATA | 2.61 | 3.13 | 3.86 | 5.11 | 0.49 | 0.855 | 0.0667 | 0.615 | 0.264 | 0.779 | 0.341 | 0.199 | 0.0266 | 0.48 | 0.178 | 1.25 | 0.267 | 0.183
14 | CTCGAAAGATCGTGCTCAGGTGAGTATACCAAAC | -0.285 | -0.0174 | -0.0381 | 0.428 | 0.0271 | -0.467 | -0.289 | -0.00355 | -0.239 | -0.0571 | -0.0864 | -0.0578 | -0.229 | -0.0478 | -0.33 | 1.28 | 0.584 | -0.082
15 | CGAACTAGGTCAAGGACAGTGCATCTCCGCACGC | 8.15 | 8.09 | 1.65 | 0.963 | 1.3 | 2.24 | 0.348 | 1.94 | -0.145 | 3.97 | 3.51 | 4.21 | 4.75 | 1.45 | 2.72 | 3.28 | 2.03 | 0.69
